Data as given in PubChem BioAssay (NCI).
“And” between values parts separate entries of the source, which are not always exact repeats. Equal entries are not always repeated. About 83,000 compounds went through this panel and 20% of them were active in at least one assay; those are over-represented in the sample as a whole.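 Step 1: grow cells in 96-well plates. Step 2: add test compound at a single concentration. Step 3: incubate 48 h. Step 4: record percent growth.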 The source made the active and inactive calls. Rule for the calls: active = growth percent below 10; inactive = the rest.

Tests used:
Experiment in all cases: NCI-60 one-dose screen, 48 h (100 = growth as untreated, 0 = no growth, -100 = all killed)
[1] = tested on: NCI-H23 lung
[2] = tested on: NCI-H322M lung
[3] = tested on: HOP-62 NSCLC
[4] = tested on: NCI-H460 lung
[5] = tested on: HOP-92 NSCLC
[6] = tested on: NCI-H522 lung
[7] = tested on: 786-0 renal
[8] = tested on: COLO 205 colon
[9] = tested on: DU-145 prostate
[10] = tested on: K-562 leukemia
[11] = tested on: MALME-3M melanoma
[12] = tested on: MDA-MB-231 breast
[13] = tested on: RXF 393 renal
[14] = tested on: SF-268 CNS
[15] = tested on: SF-295 CNS
[16] = tested on: SF-539 CNS
[17] = tested on: UACC-257 melanoma
[18] = tested on: M14 melanoma
[19] = tested on: NCI-H226 lung; conditions: 10 µM

Measured: growth

COc1ccc2oc(-c3ccc(Cl)cc3)c(N3CCN(C)CC3)c2c1
inactive: [1]; 10 µM 73.6% | [2]; 10 µM 113% | [3]; 10 µM 51.9% | [7]; 10 µM 27.2% | [9]; 10 µM 24.3% | [11]; 10 µM 121% | [13]; 10 µM 28% | [14]; 10 µM 37.2% | [17]; 10 µM 22%
active: [4]; 10 µM -62.6% | [5]; 10 µM -17.1% | [6]; 10 µM -78.2% | [8]; 10 µM -72.5% | [10]; 10 µM -24.7% | [12]; 10 µM 0.119% | [15]; 10 µM -54.5% | [16]; 10 µM -6.28% | [18]; 10 µM unless noted -66%

COc1cccc(C(c2cc3c(cc2O)OCO3)N2CCOCC2)c1OC (stereo not drawn)
inactive: [1]; 10 µM 109% | [2]; 10 µM 101% | [3]; 10 µM 101% | [4]; 10 µM 104% | [5]; 10 µM 99.6% | [6]; 10 µM 94.8% | [7]; 10 µM 101% | [8]; 10 µM 111% | [9]; 10 µM 109% | [10]; 10 µM 95.8% | [11]; 10 µM 99.2% | [12]; 10 µM 97.7% | [13]; 10 µM 103% | [14]; 10 µM 95.8% | [15]; 10 µM 99.7% | [16]; 10 µM 96.5% | [17]; 10 µM 98.4% | [18]; 10 µM unless noted 104%

Cc1cc(O)c2c(c1O)C(=O)C13C(=C2O)C(=O)C2C(O)C1C1C(O)C3C(=O)C3=C(O)c4c(O)cc(C)c(O)c4C(=O)C321 (stereo not drawn)
inactive: [1]; 10 µM 32.3% | [2]; 10 µM 19.4% | [12]; 10 µM 13.6% | [14]; 10 µM 10.6%
active: [3]; 10 µM 3.99% | [4]; 10 µM 0.0816% | [5]; 10 µM -18.2% | [6]; 10 µM 5.74% | [7]; 10 µM -33.2% | [8]; 10 µM -30.4% | [9]; 10 µM -6.49% | [10]; 10 µM 9.5% | [11]; 10 µM -2.77% | [13]; 10 µM -13.7% | [15]; 10 µM -30.2% | [16]; 10 µM -47.2% | [17]; 10 µM 8.71%

CC(=O)O[C@H]1C(=O)[C@@]2(C)[C@H]([C@H](OC(=O)c3ccccc3)[C@]3(O)C[C@H](OC(=O)[C@H](O)[C@@H](NC(=O)c4ccccc4)c4ccccc4)C(C)=C1C3(C)C)[C@]1(OC(C)=O)CO[C@@H]1C[C@@H]2O
30.7% (inactive) and 6.92% (active): [3]; 10 µM
inactive: [1]; 0.01 µM 24.1% | [1]; 2.5 µM 23.2% | [1]; 5 µM 30.5% | [1]; 10 µM 40.3% and 34.8% | [2]; 0.01 µM 53.8% | [2]; 2.5 µM 30.7% | [2]; 5 µM 30.1% | [2]; 10 µM 21.2% and 30.1% | [3]; 0.01 µM 48.2% | [3]; 2.5 µM 12.5% | [3]; 5 µM 15.4% | [4]; 0.01 µM 13.8% | [5]; 0.01 µM 53.2% | [5]; 2.5 µM 32.9% | [5]; 5 µM 42.7% | [5]; 10 µM 37.4% | [6]; 0.01 µM 22.1% | [7]; 0.01 µM 51.7% | [7]; 2.5 µM 17.7% | [7]; 5 µM 31% | [7]; 10 µM 42.2% and 42.3% | [8]; 0.01 µM 13.4% | [10]; 0.01 µM 10.7% | [11]; 0.01 µM 52.3% | [11]; 2.5 µM 51.7% | [11]; 5 µM 61.6% | [11]; 10 µM 52.5% and 62.6% | [12]; 0.01 µM 49.4% | [14]; 0.01 µM 42.1% | [14]; 2.5 µM 27.2% | [14]; 5 µM 29.5% | [14]; 10 µM 37.1% and 36.3% | [15]; 0.01 µM 55.9% | [17]; 0.01 µM 14.6% | [17]; 2.5 µM 48.7% | [17]; 5 µM 59.6% | [17]; 10 µM 26.9% and 65% | [18]; 5 µM 19.5% | [18]; 10 µM 24.9% and 24.5%
-16.2% (active) and 11.8% (inactive): [6]; 10 µM
28.9% (inactive) and -25.2% (active): [13]; 10 µM
active: [4]; 2.5 µM 3.32% | [4]; 5 µM 4.65% | [4]; 10 µM 8.92% and 6.58% | [6]; 2.5 µM -12.4% | [6]; 5 µM 1.57% | [8]; 2.5 µM -54.6% | [8]; 5 µM -47.9% | [8]; 10 µM 9.93% and -37.3% | [9]; 0.01 µM -35.7% | [9]; 2.5 µM -5.74% | [9]; 5 µM -7.54% | [9]; 10 µM -49.5% and -4.6% | [10]; 2.5 µM 5.83% | [10]; 5 µM 6.14% | [10]; 10 µM -6.92% and 5.96% | [12]; 2.5 µM -6.11% | [12]; 5 µM 2.87% | [13]; 0.01 µM 1.22% | [13]; 2.5 µM -29.4% | [13]; 5 µM -25.8% | [15]; 2.5 µM 2.61% | [15]; 5 µM 3.25% | [15]; 10 µM 9.92% and 1.83% | [16]; 0.01 µM -15.1% | [16]; 2.5 µM -28.7% | [16]; 5 µM -33.8% | [16]; 10 µM -14.3% and -16.1% | [18]; 2.5 µM -1.65%
29.1% (inactive) and 5.06% (active): [12]; 10 µM

CCOC(=O)[C@]1(Br)CC[C@@]1(Br)C(=O)OCC
inactive: [1]; 10 µM 109% | [2]; 10 µM 92.8% | [3]; 10 µM 127% | [4]; 10 µM 117% | [5]; 10 µM 109% | [7]; 10 µM 118% | [8]; 10 µM 116% | [9]; 10 µM 120% | [10]; 10 µM 43.6% | [11]; 10 µM 75.4% | [12]; 10 µM 99.4% | [13]; 10 µM 111% | [14]; 10 µM 108% | [15]; 10 µM 108% | [16]; 10 µM 104% | [17]; 10 µM 80.8% | [18]; 10 µM unless noted 86.6%
active: [6]; 10 µM -6.96%

O=c1[nH]cc(/C=N\Nc2ccccc2)c(=O)[nH]1
inactive: [1]; 10 µM 89.9% | [19] 87.7% | [2]; 10 µM 58.1% | [3]; 10 µM 62.7% | [4]; 10 µM 47.6% | [5]; 10 µM 96.7% | [6]; 10 µM 19.7% | [7]; 10 µM 79.6% | [8]; 10 µM 67.9% | [9]; 10 µM 74.2% | [11]; 10 µM 84.4% | [12]; 10 µM 63.9% | [13]; 10 µM 111% | [14]; 10 µM 58.5% | [15]; 10 µM 45.5% | [17]; 10 µM 78.4% | [18]; 10 µM unless noted 50.8%
active: [10]; 10 µM 8.14%

CN(CC(=O)O)c1ccc(/C=C/c2ccnc3ccccc23)cc1
inactive: [1]; 10 µM 99% | [2]; 10 µM 98.7% | [3]; 10 µM 83.5% | [4]; 10 µM 94.5% | [5]; 10 µM 46.2% | [6]; 10 µM 78.1% | [7]; 10 µM 95.8% | [8]; 10 µM 91.2% | [9]; 10 µM 97.7% | [10]; 10 µM 50.5% | [11]; 10 µM 99.2% | [12]; 10 µM 66.8% | [13]; 10 µM 111% | [14]; 10 µM 90.1% | [15]; 10 µM 92.2% | [16]; 10 µM 90.3% | [17]; 10 µM 86.9% | [18]; 10 µM unless noted 90.3%

Cc1cc(N=C2C=CC(=[N+](C)C)C=C2)c(N)cc1N
inactive: [1]; 10 µM 78.2% | [2]; 10 µM 93.7% | [3]; 10 µM 101% | [4]; 10 µM 102% | [5]; 10 µM 97.3% | [6]; 10 µM 77.7% | [7]; 10 µM 96% | [8]; 10 µM 95.8% | [9]; 10 µM 104% | [10]; 10 µM 57.3% | [11]; 10 µM 106% | [12]; 10 µM 65.2% | [13]; 10 µM 96.3% | [14]; 10 µM 97.9% | [15]; 10 µM 90.8% | [16]; 10 µM 89.3% | [17]; 10 µM 103% | [18]; 10 µM unless noted 107%

O=C1c2cccc3cc([N+](=O)[O-])cc(c23)C(=O)N1CCN1CCCC1
active: [1]; 10 µM -21.7% | [3]; 10 µM -23.3% | [4]; 10 µM -28.8% | [5]; 10 µM 0.989% | [6]; 10 µM -54.1% | [7]; 10 µM -18.8% | [8]; 10 µM -13.8% | [9]; 10 µM -30.9% | [10]; 10 µM -10.2% | [11]; 10 µM -26.4% | [13]; 10 µM -43% | [14]; 10 µM 0.438% | [16]; 10 µM -20.7% | [17]; 10 µM 3.14% | [18]; 10 µM unless noted 0.262%
inactive: [2]; 10 µM 23.7% | [12]; 10 µM 20.6% | [15]; 10 µM 11%

O=C(NC(=S)Nc1ccccn1)c1ccccc1
inactive: [1]; 10 µM 75.7% | [2]; 10 µM 85.5% | [3]; 10 µM 106% | [4]; 10 µM 94% | [5]; 10 µM 79.5% | [6]; 10 µM 82.1% | [7]; 10 µM 90.1% | [8]; 10 µM 101% | [9]; 10 µM 96.2% | [10]; 10 µM 143% | [11]; 10 µM 82.6% | [12]; 10 µM 91.6% | [13]; 10 µM 103% | [14]; 10 µM 104% | [15]; 10 µM 104% | [16]; 10 µM 88.6% | [17]; 10 µM 110% | [18]; 10 µM unless noted 91.9%

O=C1C(Cl)=C(Cl)C(Cl)(Cl)C(Cl)C1(Cl)Cl (stereo not drawn)
inactive: [1]; 10 µM 106% | [2]; 10 µM 103% | [3]; 10 µM 98.5% | [4]; 10 µM 118% | [5]; 10 µM 104% | [6]; 10 µM 89.3% | [7]; 10 µM 102% | [8]; 10 µM 105% | [9]; 10 µM 114% | [10]; 10 µM 102% | [11]; 10 µM 99.9% | [12]; 10 µM 96.2% | [13]; 10 µM 116% | [14]; 10 µM 108% | [15]; 10 µM 94.5% | [16]; 10 µM 96.2% | [17]; 10 µM 110% | [18]; 10 µM unless noted 103%

CCC(C)(c1ccc(O)c(C)c1)c1ccc(O)c(C)c1
inactive: [1]; 10 µM 91.9% | [19] 101% | [2]; 10 µM 318% | [3]; 10 µM 84.5% | [4]; 10 µM 97.3% | [5]; 10 µM 82.4% | [6]; 10 µM 75.9% | [7]; 10 µM 63.5% | [9]; 10 µM 110% | [10]; 10 µM 106% | [11]; 10 µM 219% | [12]; 10 µM 85% | [13]; 10 µM 87.4% | [14]; 10 µM 89.7% | [15]; 10 µM 87.8% | [16]; 10 µM 93.7% | [17]; 10 µM 107% | [18]; 10 µM unless noted 91.6%
